Reference: PubChem BioAssay AID493131 (Broad Institute, 2011)
In all, about 340,000 compounds went through this assay and about 3,300 (0.97%) were called active.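 Rule for the calls: active = mean activation above about 17%, with every replicate also reaching it (limit read from the data, passing the limit was not always enough); inconclusive = only one of the two conditions met; inactive = the rest.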 Many of the other results were omitted from the sample, so actives are more common in it than they were.

Target: Protein FosB (Mus musculus) (UniProt P13346)
Sequence (P13346 whole entry, looked up): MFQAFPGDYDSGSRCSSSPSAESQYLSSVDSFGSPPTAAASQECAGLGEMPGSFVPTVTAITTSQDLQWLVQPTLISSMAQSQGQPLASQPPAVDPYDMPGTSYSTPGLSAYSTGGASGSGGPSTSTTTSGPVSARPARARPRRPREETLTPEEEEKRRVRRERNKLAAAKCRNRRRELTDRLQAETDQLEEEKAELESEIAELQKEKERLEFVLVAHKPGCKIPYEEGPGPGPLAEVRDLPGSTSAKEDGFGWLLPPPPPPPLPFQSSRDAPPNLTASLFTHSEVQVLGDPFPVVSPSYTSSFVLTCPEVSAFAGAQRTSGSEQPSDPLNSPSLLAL
Assay: enhancers of mouse delta FosB DNA binding – biochemical, fluorescence polarization, TAMRA-CDK5 oligo, single point, primary screen (AID 493131);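 note: fluorescence polarization rise as delta FosB binds a TAMRA Cdk5 AP-1 oligo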
Conditions: purified delta FosB, at 25 µM, stronger effect = higher value, percent of positive-control signal above neutral wells

| Compound | activation |
| --- | --- |
| O=C(COc1ccc(/C=N/NC(=O)c2ccc(O)cc2)cc1)Nc1ccc([N+](=O)[O-])cc1 | -4.3% (inactive) |
| O=C(O)c1cccnc1NC1CCCC1 | 1.59% (inactive) |
| O=C(NN=CC=Cc1ccccc1)C(O)C(O)C(=O)NN=CC=Cc1ccccc1 (stereo not drawn) | 2.15% (inactive) |
| O=C(Nc1nnc(C2COc3ccccc3O2)o1)c1ccc(F)cc1 (stereo not drawn) | 1.05% (inactive) |
| O=C(Cc1ccc(Br)cc1)NCCN1CCOCC1 | 7.04% (inactive) |
| CCn1nc(C)c(/C=N/NC(=O)Cc2ccc(Cl)cc2)c1C | -5.48% (inactive) |
| CCc1nnc(NS(=O)(=O)c2ccc(NC(=S)NC(=O)/C=C/c3cccs3)cc2)s1 | -19.1% (inactive) |
| CCOc1cc2ccccc2cc1C(=O)Nc1ccccn1 | -0.935% (inactive) |
| COc1ccc(NC(=O)C2CCN(S(=O)(=O)c3ccc4[nH]c(=O)oc4c3)CC2)c(OC)c1 | 1.87% (inactive) |
| Oc1ccccc1CNc1ncc(Br)cc1Br | -0.334% (inactive) |
| C=CCc1ccccc1OCC(O)CN1CCN(CCO)CC1 (stereo not drawn) | -2.68% (inactive) |
| CCOC(=O)N1CCC(NC(=O)C(C)n2c3ccccc3c3cnn(C)c(=O)c32)CC1 (stereo not drawn) | -6.6% (inactive) |
| CC(C)CCNC(=O)c1ccc2c(Cl)c3c(nc2c1)CCC3 | -19.8% (inactive) |
| CC(C)(C)NC(=O)c1cccc(NC(=O)Cc2ccc(Br)cc2)c1 | -8.13% (inactive) |
| CC(=O)c1cccc(NC(=O)c2cc(C)nn2-c2ccccc2)c1 | -9.9% (inactive) |
| O=c1[nH]snc1-c1c(Cl)cccc1Cl | -3.4% (inactive) |
| CC(C)Nc1ccc(-n2nc3ccccc3[n+]2[O-])cc1 | -2.96% (inactive) |
| CCc1ccc(CNC(=O)C2CC(=O)N(CCc3ccc(C)cc3)C2)cc1 (stereo not drawn) | -3.6% (inactive) |
| COC(=O)C1=C(C)N(c2ccc(C)cc2)/C(=C/c2ccc(O)cc2)C1=O | -7.3% (inactive) |
| Cc1c(C#N)c2ncn(CC#N)c(=O)c2n1-c1ccccc1 | -7.05% (inactive) |

| Compound | activation |
| --- | --- |
| O=C(CN1C(=O)c2cccc3cccc1c23)Nc1ccccc1 | 28.7% (active) |
| O=C(O)c1ccccc1C(=O)NC1=NN(c2ccccc2)CC1 | -3.52% (inactive) |
| Cc1ccc(CC2CC(=O)N(c3ccc4c(c3)OCCO4)C2=O)cc1 (stereo not drawn) | -9.23% (inactive) |
| O=C(Nc1ccccc1)Nc1nnc(COc2ccccc2F)s1 | 28.4% (active) |
| O=C(Cc1csc(Nc2nc(=S)[nH]c3ccccc23)n1)NCCCN1CCN(c2cccc(Cl)c2)CC1 | 34.1% (active) |
| CC1CCCCC1NC(=O)/C(C#N)=C/C=C/c1ccccc1[N+](=O)[O-] (stereo not drawn) | -2.37% (inactive) |
| CCN(CC(=O)NCc1cccs1)c1nnnn1-c1ccccc1 | 1.6% (inactive) |
| COc1ccc(NC(=O)CSc2nc(N)c(-c3ccccc3)c(=O)[nH]2)cc1 | -6.21% (inactive) |
| C=CCn1c2ccccc2c2nnc(SCc3[nH]c(=O)[nH]c3C(=O)CCCCC(=O)OCC)nc21 | -0.527% (inactive) |
| O=C(Nc1ccc(S(=O)(=O)N2CCOCC2)cc1)C1CCN(S(=O)(=O)c2ccc(Cl)cc2)CC1 | -7.05% (inactive) |
| O=C(CCc1nnc(CCCCc2ccccc2)o1)NC(c1cccnc1)C(F)(F)F (stereo not drawn) | -5.13% (inactive) |
| Cc1cccc([C@@H]2[C@@H]3C(=O)N(Cc4ccccc4)C(=O)[C@@H]3[C@]3(Cc4ccc(Cl)cc4)C(=O)N(c4cccc(Cl)c4)C(=O)N23)c1 | -7.94% (inactive) |
| COc1ccc(C(=O)Nc2c(N)nc(SCC(=O)Nc3ccc(C(C)=O)cc3)[nH]c2=O)cc1 | 22% (active) |
| O=C1CC(Sc2ncn[nH]2)C(=O)N1c1ccccc1 (stereo not drawn) | 1.52% (inactive) |
| COc1ccc(/C=C/C(=O)Nc2ccc(C34CC5CC(CC(O)(C5)C3)C4)cc2)cc1OC | 51.4% (active) |
| COc1ccc(C(=O)Nc2c(N)nc(SCC(=O)N3CCC(C)CC3)[nH]c2=O)cc1OC | -3.09% (inactive) |
| O=C(N/N=C/c1cccc(O)c1)c1cc2c(ccc3ccccc32)o1 | 36.7% (active) |
| CC(Oc1cc2oc(=O)c3c(c2cc1Cl)CCCC3)C(=O)NCc1ccncc1 (stereo not drawn) | -1.99% (inactive) |
| Cc1cc(=O)oc2cc(OC(C)C(=O)Nc3ccc(N4CCOCC4)cc3)ccc12 (stereo not drawn) | 14.2% (inactive) |
| O=C(CN1C(=O)S/C(=C\c2ccccc2Cl)C1=O)NC1C=CS(=O)(=O)C1 (stereo not drawn) | -2.97% (inactive) |

| Compound | activation |
| --- | --- |
| CC(C)C[C@H]1CN([C@@H](CC(C)C)CN2CCC[C@@H]2CN2C(=O)C(=O)NC[C@@H]2Cc2ccccc2)C(=O)C(=O)N1CCc1ccccc1 | -16% (inactive) |
| Cc1ccc(NC(=O)Cn2nnc(C(=O)NCc3ccco3)c2N)c(C)c1 | 14.6% (inactive) |
| Cc1ccc(NC(=O)COc2ccc(/C=C3/NC(=O)NC3=O)cc2)cc1 | 73.1% (active) |
| COc1ccc2c(c1)c1nc3n(c(=O)c1n2CC(=O)Nc1ccccc1)CCS3 | 2.33% (inactive) |
| COc1ccc2sc(-c3ccc(N(C)C)cc3)c(-c3ccc4cc[nH]c4c3)c2c1 | -4.04% (inactive) |
| COc1ccc(C(=O)n2nc(-c3ccc(Cl)cc3)nc2N)cc1OC | 30.9% (active) |
| CCOc1ccc(NC(=O)CSc2ncnc3c2sc2ccccc23)cc1 | -0.561% (inactive) |
| Cc1ccc(NC(=O)/C(=C\c2ccccc2)NC(=O)c2ccco2)cc1 | 10.9% (inactive) |
| COc1cc2ccccc2cc1C(=O)Nc1ccccc1C | -12.4% (inactive) |
| CN(C)C(=O)CSc1n[nH]c(-c2ccco2)n1 | 7.7% (inactive) |
| Cc1ccc(OS(=O)Nc2cccc3nccnc23)cc1 (stereo not drawn) | -0.877% (inactive) |
| CC(C)n1cnc2c(NCc3ccccc3)cc(OCC3CCN(C)CC3)cc21 | 91.8% (active) |
| COc1cccc(CNC(=O)c2nnn(CC(=O)Nc3cc(Cl)ccc3C)c2N)c1 | 70.5% (active) |
| CC(=O)Nc1ccc(Nc2c([N+](=O)[O-])cc(S(C)(=O)=O)cc2[N+](=O)[O-])cc1 | 9.05% (inactive) |
| NC(N)=Nc1nc2ccc(Br)cc2c(=O)[nH]1 | 42.4% (active) |
| Cc1ccc(-c2nc(CS(=O)CC(=O)N3CCN(c4ncccn4)CC3)c(C)o2)cc1 (stereo not drawn) | -11.3% (inactive) |
| CCOc1ccc2c(=O)c(-c3ccc4c(c3)OCCCO4)c(C)oc2c1 | 5.27% (inactive) |
| Cc1ccc(OCC(=O)Nc2ccccc2C(=O)NC2CC2)cc1C | 36.7% (active) |
